17 compounds from the supplement of paper PMC9492666 can be followed below.

Each structure is given as a SMILES string.
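Note: viability read by CCK-8 kit in 96-well plates, part of a combination screen pairing lipid-metabolism-targeting compounds with erastin.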

This assay relates to MDA-MB-231. Nature of the assay: relative cell viability, compound + erastin, vs DMSO (fraction of DMSO control); higher = less growth inhibition. The conditions noted are these: 72 h.
On to `O=C(O)CC[C@H](O)C(=O)O` [L-2-Hydroxyglutaric acid disodium] + CCOc1ccccc1-n1c(C(C)N2CCN(C(=O)COc3ccc(Cl)cc3)CC2)nc2ccccc2c1=O [erastin], for which the relative cell viability came out at 0.701. Regarding `C=CC[S+]([O-])C[C@H](N)C(=O)O` (some centres not stated) [Alliin] + CCOc1ccccc1-n1c(C(C)N2CCN(C(=O)COc3ccc(Cl)cc3)CC2)nc2ccccc2c1=O [erastin], the relative cell viability stood at 0.778. The result for `O=C(ON1C(=O)CCC1=O)N1CCN(C(c2ccc(Cl)cc2)c2ccc(Cl)cc2)CC1` [Cravatt Reagent] + CCOc1ccccc1-n1c(C(C)N2CCN(C(=O)COc3ccc(Cl)cc3)CC2)nc2ccccc2c1=O [erastin] reads 0.772; that for `CC(C)(Oc1ccc(C2CC2(Cl)Cl)cc1)C(=O)O` (configuration not stated) [Ciprofibrate] + CCOc1ccccc1-n1c(C(C)N2CCN(C(=O)COc3ccc(Cl)cc3)CC2)nc2ccccc2c1=O [erastin], 0.628. Next, `COC(=O)N(CC(=O)O)Cc1cccc(OCc2nc(-c3ccc(Cl)cc3)oc2C)c1` + CCOc1ccccc1-n1c(C(C)N2CCN(C(=O)COc3ccc(Cl)cc3)CC2)nc2ccccc2c1=O [erastin]: 0.627; `CC(C)OC(=O)C(C)(C)Oc1ccc(C(=O)c2ccc(Cl)cc2)cc1` [Fenofibrate] + CCOc1ccccc1-n1c(C(C)N2CCN(C(=O)COc3ccc(Cl)cc3)CC2)nc2ccccc2c1=O [erastin]: 0.646.

For `CCN(CC)Cc1ccc(C(=O)N(CCc2ccccc2OC)[C@@H]2CCNC2)cc1` + CCOc1ccccc1-n1c(C(C)N2CCN(C(=O)COc3ccc(Cl)cc3)CC2)nc2ccccc2c1=O [erastin], the relative cell viability came to 0.726. The result for `CC(C)(Oc1ccc(C(=O)c2ccc(Cl)cc2)cc1)C(=O)O` [Fenofibric acid] + CCOc1ccccc1-n1c(C(C)N2CCN(C(=O)COc3ccc(Cl)cc3)CC2)nc2ccccc2c1=O [erastin] reads 0.915; that for `CC[C@H](C)C(=O)O[C@H]1CCC=C2C=C[C@H](C)[C@H](CC[C@@H]3C[C@@H](O)CC(=O)O3)[C@H]21` [Mevastatin] + CCOc1ccccc1-n1c(C(C)N2CCN(C(=O)COc3ccc(Cl)cc3)CC2)nc2ccccc2c1=O [erastin], 0.434. On to `NC(N)=N/N=C/c1cccc(Cl)c1Cl` [Raphin1 acetate] + CCOc1ccccc1-n1c(C(C)N2CCN(C(=O)COc3ccc(Cl)cc3)CC2)nc2ccccc2c1=O [erastin], for which the relative cell viability was found to be 0.588. The result for `C=C(C)[C@@H]1CC[C@]2(C)CC[C@]3(C)[C@H](CC[C@@H]4[C@@]5(C)CCC(=O)C(C)(C)[C@@H]5CC[C@]43C)[C@@H]12` + CCOc1ccccc1-n1c(C(C)N2CCN(C(=O)COc3ccc(Cl)cc3)CC2)nc2ccccc2c1=O [erastin] reads 0.594. Next, `CC(C)=CCC[C@](C)(O)[C@H]1CC[C@]2(C)[C@@H]1[C@H](O)C[C@@H]1[C@@]3(C)CC[C@H](O)C(C)(C)[C@@H]3[C@@H](O)C[C@]12C` [(20S)-Protopanaxatriol] + CCOc1ccccc1-n1c(C(C)N2CCN(C(=O)COc3ccc(Cl)cc3)CC2)nc2ccccc2c1=O [erastin]: 0.397; `CCC(=O)O[C@]1(C(=O)CCl)[C@@H](C)C[C@H]2[C@@H]3C[C@H](F)C4=CC(=O)C=C[C@]4(C)[C@@]3(F)[C@@H](O)C[C@@]21C` [Halobetasol Propionate] + CCOc1ccccc1-n1c(C(C)N2CCN(C(=O)COc3ccc(Cl)cc3)CC2)nc2ccccc2c1=O [erastin]: 0.973. The result for `O=C(Nc1ccc(C(O)(C(F)(F)F)C(F)(F)F)cc1)c1ccc(C(F)(F)F)cc1` + CCOc1ccccc1-n1c(C(C)N2CCN(C(=O)COc3ccc(Cl)cc3)CC2)nc2ccccc2c1=O [erastin] reads 0.693; that for `Cc1cc(C)c(S(=O)(=O)N(CCc2cccc(Br)c2)Cc2ccc(-c3cccc(S(C)(=O)=O)c3)cc2)c(C)c1` + CCOc1ccccc1-n1c(C(C)N2CCN(C(=O)COc3ccc(Cl)cc3)CC2)nc2ccccc2c1=O [erastin], 0.777; that for `C/C=C/c1cc(OC)c(OC)cc1OC` [alpha-Asarone] + CCOc1ccccc1-n1c(C(C)N2CCN(C(=O)COc3ccc(Cl)cc3)CC2)nc2ccccc2c1=O [erastin], 0.774. On to `Cc1cnc(C(=O)NCCc2ccc(S(=O)(=O)NC(=O)NC3CCCCC3)cc2)cn1` [Glipizide] + CCOc1ccccc1-n1c(C(C)N2CCN(C(=O)COc3ccc(Cl)cc3)CC2)nc2ccccc2c1=O [erastin], for which the relative cell viability is 0.843.
